This is part of a sample that, as a whole, favours compounds with a hit. Of some 83,000 tested, about 20% had one in any assay.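 Interpretation: 100, growth as untreated; towards 0, rising growth inhibition; 0, no net growth; 0 to -100, cell death. Compounds scoring below 10 were considered active.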 A number with no mark means an inactive call. Activity calls are given as the source filed them.

Some test systems named below: DU-145 prostate; K-562 leukemia; MALME-3M melanoma; MDA-MB-231 breast; RXF 393 renal; SF-268 CNS; SF-295 CNS; SF-539 CNS; UACC-257 melanoma; M14 melanoma; HCT-15 colon; HT29 colon; SNB-75 CNS; SNB-19 CNS; U251 CNS; PC-3 prostate; SK-MEL-5 melanoma; UACC-62 melanoma; LOX IMVI melanoma; SK-MEL-28 melanoma.
Common to all, as to experiment: NCI-60 one-dose screen, 48 h (100 = growth as untreated, 0 = no growth, -100 = all killed)
Holding throughout (conditions): 10 µM unless noted

Take `CCCCN(CCCC)CCCN=c1nc2c(c(N)n1-c1ccccc1)c(=S)n(-c1ccccc1)c(=S)n2-c1ccccc1`: the growth with DU-145 prostate was -100% (active); in the assay with K-562 leukemia, -90.3% (active); with MALME-3M melanoma it was -91.5% (active); with MDA-MB-231 breast, -89.1% (active); with RXF 393 renal, -67.7% (active); with SF-268 CNS it was -94% (active). The growth in the assay on SF-295 CNS is -100% (active); in the assay on SF-539 CNS, -97.7% (active); in the assay on UACC-257 melanoma, -73.1% (active); in the assay with M14 melanoma it was -86.3% (active); in the assay with HCT-15 colon it was -73.3% (active); with HT29 colon, -63.3% (active). Also, the growth with SNB-75 CNS was -94.2% (active); with SNB-19 CNS, -87.4% (active); in the assay on U251 CNS it was -100% (active); in the assay with PC-3 prostate, -70.8% (active); in the assay on SK-MEL-5 melanoma, -100% (active); with UACC-62 melanoma it was -99.4% (active). Also, the figures for the growth in the assay with LOX IMVI melanoma and with SK-MEL-28 melanoma were -89.7% (active) and -100% (active), respectively.

For the compound `CNC(=O)c1cc(Oc2ccc(NC(=O)c3nc(S(C)(=O)=O)sc3-c3ccc(F)cc3)cc2)ccn1`, the growth with DU-145 prostate is -57.5% (active); in the assay with K-562 leukemia, 86.8%; in the assay on MALME-3M melanoma, 94.5%; in the assay with MDA-MB-231 breast, 119%; in the assay on RXF 393 renal it was 104%; in the assay with SF-268 CNS, 98.8%. The growth was 95.3% with SF-295 CNS; 97.4% with SF-539 CNS; 65.7% in the assay with UACC-257 melanoma; 87.8% with M14 melanoma; 86.4% in the assay with HCT-15 colon; 4.79% (active) in the assay on HT29 colon. Also, the growth with SNB-75 CNS was 113%; with SNB-19 CNS it was 84.4%; in the assay with U251 CNS, 86.6%; in the assay with PC-3 prostate, 71.1%; in the assay on SK-MEL-5 melanoma, 90.3%; in the assay with UACC-62 melanoma, 93.3%. Moreover, the growth with LOX IMVI melanoma was 45.7%; in the assay with SK-MEL-28 melanoma it was 57.9%.

In the case of `N#Cc1c(NN)n(C2OC(CO)C(O)C2O)c2ncnc(N)c12` (stereo not given), the growth with DU-145 prostate was -0.273% (active); in the assay with K-562 leukemia, -46.1% (active); in the assay with MALME-3M melanoma, -9.07% (active); in the assay with MDA-MB-231 breast, 15.2%; in the assay with RXF 393 renal it was -53.1% (active); in the assay on SF-268 CNS it was 15.1%. Moreover, the growth in the assay with SF-295 CNS is 56.9%; with SF-539 CNS, -5.9% (active); in the assay on UACC-257 melanoma, -26.3% (active); with M14 melanoma it was -18.3% (active); in the assay with HCT-15 colon it was 3.17% (active); in the assay on HT29 colon, 4.15% (active). Besides, the growth was 35.2% in the assay with SNB-75 CNS; 54.7% in the assay with SNB-19 CNS; 34.5% in the assay on U251 CNS; 6.48% (active) in the assay with PC-3 prostate; -67.5% (active) with SK-MEL-5 melanoma; -39.3% (active) with UACC-62 melanoma. Also, the figures for the growth in the assay on LOX IMVI melanoma and in the assay on SK-MEL-28 melanoma were -4.81% (active) and -15.1% (active), respectively.

Take `CN(C)CCOc1nc2c3cccnc3cc(-c3cccc(Cl)c3)c2c2ncccc12`: the growth is 14.3% in the assay with DU-145 prostate; -21% (active) with K-562 leukemia; -90.4% (active) with MALME-3M melanoma; -11.5% (active) with MDA-MB-231 breast; -87.4% (active) with RXF 393 renal; 27.4% in the assay on SF-268 CNS. Also, the growth in the assay with SF-295 CNS is 27.9%; with SF-539 CNS, 36.3%; in the assay on UACC-257 melanoma it was -57.5% (active); with M14 melanoma, -82.1% (active); with HCT-15 colon it was -10.9% (active); in the assay on HT29 colon, 1.5% (active). Also, the growth in the assay with SNB-75 CNS was 38.2%; in the assay with SNB-19 CNS, 26.4%; in the assay with U251 CNS, 11.2%; in the assay on PC-3 prostate, 22.4%; in the assay on SK-MEL-5 melanoma, 1.23% (active); in the assay with UACC-62 melanoma, -75.6% (active). Further, the growth in the assay on LOX IMVI melanoma is -94.5% (active); with SK-MEL-28 melanoma, -81.6% (active).

Regarding `O=C(CCc1nc2sc3c(c2c(=O)[nH]1)CCC3)NCc1cn(-c2ccccc2)nc1-c1ccccc1`, the growth in the assay with DU-145 prostate is 48.7%; in the assay with K-562 leukemia, 84.6%; in the assay on MALME-3M melanoma, 47.7%; in the assay on MDA-MB-231 breast, 11.4%; with RXF 393 renal it was 48.8%; with SF-268 CNS it was 65.3%. In addition, the growth is 46.2% in the assay with SF-295 CNS; 83.3% in the assay on SF-539 CNS; 98.5% with UACC-257 melanoma; 74.5% in the assay with M14 melanoma; 86% in the assay with HCT-15 colon; 83.3% with HT29 colon. Further, the growth is -59% (active) in the assay on SNB-75 CNS; 49.8% in the assay on SNB-19 CNS; 44% in the assay on U251 CNS; 29.9% with PC-3 prostate; 72.5% in the assay on SK-MEL-5 melanoma; 88.6% in the assay with UACC-62 melanoma. The growth with LOX IMVI melanoma is 44%; in the assay on SK-MEL-28 melanoma it was 79.1%.

With `Clc1ccc(-c2nc(Br)cn3ccnc23)cc1`, the growth in the assay with DU-145 prostate was 91%; in the assay with K-562 leukemia, 90.2%; in the assay with MALME-3M melanoma it was 103%; in the assay with MDA-MB-231 breast, 69.6%; in the assay with RXF 393 renal, 90.4%; in the assay on SF-268 CNS, 81.7%. For the same compound, the growth in the assay on SF-295 CNS was 93.4%; in the assay with SF-539 CNS it was 81.6%; in the assay with UACC-257 melanoma, 95.8%; in the assay with M14 melanoma, 94.3%; with HCT-15 colon, 86.1%; in the assay on HT29 colon it was 87.6%. Moreover, the growth with SNB-75 CNS was 91%; with SNB-19 CNS it was 82.5%; in the assay on U251 CNS it was 78.2%; in the assay with PC-3 prostate, 81.6%; with SK-MEL-5 melanoma it was 80.7%; with UACC-62 melanoma, 77.4%. Further, the growth was 77.8% in the assay with LOX IMVI melanoma and 100% with SK-MEL-28 melanoma.

Turning to `COc1ccc([C@@H]2[C@@H](Oc3ccccc3)C(=O)N2c2cc(OC)c(OC)c(OC)c2)cc1F`, the growth in the assay on DU-145 prostate was 9.48% (active); in the assay with K-562 leukemia, 4.73% (active); with MALME-3M melanoma, 65.5%; in the assay with MDA-MB-231 breast, 12.4%; with RXF 393 renal it was 3.39% (active); with SF-268 CNS, 25.3%. For the same compound, the growth was 3.68% (active) with SF-295 CNS; -21.1% (active) with SF-539 CNS; 57.3% in the assay on UACC-257 melanoma; 5.14% (active) with M14 melanoma; 12.7% with HCT-15 colon; -6.94% (active) in the assay on HT29 colon. Also, the growth is 61.4% in the assay on SNB-75 CNS; 19.9% in the assay on SNB-19 CNS; 4.18% (active) in the assay with U251 CNS; 20.7% in the assay with PC-3 prostate; -15.1% (active) in the assay with SK-MEL-5 melanoma; 0.0629% (active) in the assay on UACC-62 melanoma. Moreover, the values for the growth with LOX IMVI melanoma and in the assay on SK-MEL-28 melanoma were 14% and 48.9%, respectively.

Values taken from PubChem BioAssay (NCI).
